Compound activity from PubChem.
Pol kappa inh = blocks human DNA polymerase kappa activity; 400,000 tested, 0.53% active; Q9UBT6; purified Pol kappa, fluorescent DNA synthesis assay, 10 min; Potency, µM (series often up to 107 µM), inactives show at the highest dose activity, negative = inhibition, actives largely listed as inhibitors; note: potency is the fitted concentration of half-maximal effect; % is set by controls: 0 for no effect and ±100 for the full control effect
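Inhibition of 10 nM Pol kappa is measured by a fluorescent read-out at 0 and 10 min following addition of 50 nM substrate (final), with a 15-min room-temperature compound preincubation.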
PI5P4K alpha inh = inhibitors of human PI5P4K alpha. P48426. PI5P4Kalpha enzyme, ADP-Glo luminescence, 60 min; stronger effect = lower value. max response, %. 330,000 tested, 1.2% active; active = max response of -50% or lower; inconclusive = between -30% and -50%; inactive = -30% or higher; note: value at the top dose of about 77 µM; % is set by controls: 0 for no effect and ±100 for the full control effect
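Human PI5P4Kalpha with substrate in 0.038 M HEPES pH 7.4, 0.28 mM EGTA, 0.1% CHAPS, 5% DMSO; reaction started with 5 microM ATP (final), 60 min at room temperature. ADP formed read by ADP-Glo luminescence.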
POLI inh = inhibitors of human DNA polymerase iota; Q9UNA4; Pol iota fluorescent replication assay, 10 min; Potency, µM (series often up to 115 µM), without a hit: at the top dose activity, negative = inhibition, hits mostly inhibitors; 390,000 tested, 1% active; note: potency is the fitted concentration of half-maximal effect
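Pol iota at 10 nM preincubated 15 min with compounds at room temperature; reaction started with fluorescent substrate, 50 nM final. Fluorescence read kinetically at 0 and 10 min; buffer-only wells as negative control.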
Pol beta inh = blocks human DNA polymerase beta activity; Potency, µM (series often up to 114 µM), inactives show at the top dose activity change, negative = inhibition, usual class: inhibitors; 340,000 tested, 1.3% active; P06746; Pol beta primer extension/strand displacement, fluorescence kinetic; note: potency is the fitted concentration of half-maximal effect; % is set by controls: 0 for no effect and ±100 for the full control effect
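Enzyme-only controls used 10 nM Pol beta; buffer lacking enzyme served as negative control. Compound preincubated 15 min, then 50 nM substrate added; 0 and 10 min reads at room temperature.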
FEN1 inhibitor = blocks human flap endonuclease 1; Recombinant FEN1 flap cleavage, fluorescence, 15 min; Potency, µM (titrated, usually from 114 µM), for the others: top-dose activity change, negative = inhibition, usual class: inhibitors; AID 588795; 390,000 tested, 0.35% active; P39748; note: potency is the fitted concentration of half-maximal effect; % is set by controls: 0 for no effect and ±100 for the full control effect; nearly all actives have a fitted effect of over 65% in size
Target sequence (P39748 whole entry, looked up): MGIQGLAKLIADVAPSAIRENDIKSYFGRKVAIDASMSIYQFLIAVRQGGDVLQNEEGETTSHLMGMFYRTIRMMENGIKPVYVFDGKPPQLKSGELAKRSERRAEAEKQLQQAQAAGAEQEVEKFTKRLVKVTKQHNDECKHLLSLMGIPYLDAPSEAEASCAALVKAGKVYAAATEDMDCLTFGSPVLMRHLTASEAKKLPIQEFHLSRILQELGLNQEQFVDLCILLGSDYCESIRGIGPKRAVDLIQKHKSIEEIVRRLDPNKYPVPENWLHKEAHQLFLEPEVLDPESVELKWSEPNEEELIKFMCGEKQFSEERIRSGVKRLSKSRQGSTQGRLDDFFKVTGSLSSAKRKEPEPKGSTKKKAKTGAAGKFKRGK
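Concentration–response screening of FEN1 (10 nM): 15 min compound preincubation at room temperature, reaction started with 50 nM substrate and read at 0 and 15 min. Corrected, normalized data were fitted by a four-parameter Hill equation.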
Pol eta inh-1 = DNA polymerase eta (human) inhibition | recombinant Pol eta, fluorescent DNA replication assay | 390,000 tested, 1.2% active | Q9Y253 | AID 588591 | Potency, µM (top dose mostly 114 µM), for inactives: at the top dose activity change, negative = inhibition, usual class: inhibitors; note: potency is the fitted concentration of half-maximal effect; % is set by controls: 0 for no effect and ±100 for the full control effect
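Fluorescent replication assay: 50 nM final substrate added after a 15 min room-temperature compound preincubation with 10 nM enzyme. Signal taken at 0 min and again at 10 min.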
TbPGK inh = TbPGK inhibition, hit validation; shares compounds with Pol kappa inh; TbPGK coupled GAPDH assay, Kinase-Glo luminescence; Potency, µM (series often up to 57.5 µM), inactives show at the top dose activity change, negative = inhibition, hits mostly inhibitors; 500 tested, 79% active; note: potency is the fitted concentration of half-maximal effect; % is set by controls: 0 for no effect and ±100 for the full control effect; nearly all actives have a fitted effect of over 65% in size
Pol iota confirm = Confirm cherry-picked inhibitors of human polymerase iota. Pol iota primer extension, TAMRA/BHQ fluorescence. shares compounds with Pol kappa inh. Potency, µM, hits mostly inhibitors. 1,500 tested, 77% active; note: potency is the fitted concentration of half-maximal effect
Pol eta inh-2 = confirmation of human DNA polymerase eta inhibitors. shares compounds with Pol eta inh-1. Pol eta primer extension, TAMRA/BHQ fluorescence, 10 min. Potency, µM, actives largely listed as inhibitors. 2,600 tested, 64% active; note: potency is the fitted concentration of half-maximal effect
Active calls of the source: *. Rows were chosen to be rich in hits. Some 2.8% of all compounds tested hit in one or more screens of this group. Unless noted, calls come from the whole dose curve; as a rule, active = well fitted curve in the direction sought with a large enough effect; inconclusive = small, poorly fitted or top-dose-only effect, or another doubt; inactive = no such curve, though single readings can be large; an effect the other way counts as inactive or inconclusive.

`C/C(=N/NS(=O)(=O)c1ccccc1)c1ccc(NC(=O)C2CC2)cc1` gave Pol kappa inh -4.6%, PI5P4K alpha inh 2.1, POLI inh 8.3%, Pol beta inh -17.0%, FEN1 inhibitor 6.6% and Pol eta inh-1 -10.2%.
Screening O=C(CCSCCC(=O)NCc1ccco1)NCc1ccco1 returned Pol kappa inh inconclusive, PI5P4K alpha inh inconclusive, POLI inh -69.1%, Pol beta inh 22.4µM*, FEN1 inhibitor 7.0%, Pol eta inh-1 11.2µM*, Pol iota confirm 33.6* and Pol eta inh-2 26.9*.
Screening Nc1c(/C=C2/C=CC(=O)C(O)=C2)c(=O)nc2sc(CC(=O)N3CCOCC3)nn12 returned Pol kappa inh inconclusive, PI5P4K alpha inh inconclusive, POLI inh 8.91µM*, FEN1 inhibitor 25.1µM*, Pol eta inh-1 3.55µM*, TbPGK inh 9.19µM*, Pol iota confirm 16.8* and Pol eta inh-2 6.01*.
`Cc1nc2c(c(=O)n1CCC1=CCCCC1)c1nc3ccccc3nc1n2/N=C/c1ccco1` gave Pol kappa inh inconclusive, PI5P4K alpha inh inconclusive, POLI inh inconclusive, Pol beta inh 10µM*, FEN1 inhibitor -31.7%, Pol eta inh-1 inconclusive, Pol iota confirm 67* and Pol eta inh-2 75.7*.
For CCS(=O)(=O)C1=NN2C(=N)/C(=C\c3ccc(SCc4ccco4)o3)C(=O)N=C2S1 the results were Pol kappa inh 28.2µM*, PI5P4K alpha inh -91.0*, POLI inh inconclusive, Pol beta inh 11.2µM*, FEN1 inhibitor 44.7µM*, Pol eta inh-1 4.47µM*, Pol iota confirm 37.7* and Pol eta inh-2 16.9*.
`CC(C)(C)c1ccc(C(=O)Nc2cccc3c(=O)[nH][nH]c(=O)c23)cc1` gave Pol kappa inh -26.4%, PI5P4K alpha inh 5.2, POLI inh 7.3%, Pol beta inh inconclusive, FEN1 inhibitor -7.8% and Pol eta inh-1 -2.4%.
For Cc1cc(C)cc(NC(=O)C(NS(=O)(=O)c2cccc3nsnc23)c2ccccc2)c1 (stereo unspecified) the results were Pol kappa inh -18.5%, POLI inh 189.3%, Pol beta inh 3.3%, FEN1 inhibitor inconclusive and Pol eta inh-1 -4.4%.
O=C(Cc1ccccc1Cl)Nc1ccc(S(=O)(=O)Nc2nccs2)cc1 was read as Pol kappa inh -7.5%, PI5P4K alpha inh 2.0, POLI inh 51.4%, Pol beta inh -12.0%, FEN1 inhibitor 17.1% and Pol eta inh-1 -23.1%.
For COc1cccc(NC(=O)c2ccc(N3C(=O)C4CCC(C)CC4C3=O)cc2)c1 (stereo unspecified) the results were Pol kappa inh 2.6%, PI5P4K alpha inh 6.0, POLI inh -9.5%, FEN1 inhibitor 7.6% and Pol eta inh-1 -26.3%.
O=C(O)c1[nH]c2ccccc2c1C(c1cc(Br)ccc1O)c1c(C(=O)O)[nH]c2ccccc12 was read as Pol kappa inh inconclusive, PI5P4K alpha inh 1.0, POLI inh inconclusive, Pol beta inh 79.4µM*, FEN1 inhibitor inconclusive, Pol eta inh-1 50.1µM*, Pol iota confirm inconclusive and Pol eta inh-2 inconclusive.
